Source: PubChem BioAssay
Several values for one entry are separate records, joined by “and”; a condition that tells them apart may be missing. Equal values may be shown once. Activity calls are given as the source filed them. Unless noted, no stated cut-off is given here; in the data, active means inhibition above about 80%; inactive means the rest.

Experiments:
[1] = growth inhibition, single agent and combos, cell-based, chromothripsis tumors, cisplatin or BGB combos (AID 1671450); details: HDN33 neuroblastoma cells, stronger effect = higher value;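 further: cells exposed to compound for four days; 0% = vehicle DMSO and 100% = cell killing by high DMSO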
[2] = growth inhibition, single agents and combos, LFS_MB_1R, cell-based, cisplatin or BGB combos, synergistic combos for chromothripsis tumors (AID 1671452); details: LFS_MB_1R medulloblastoma cells, stronger effect = higher value;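 further: cells exposed for 96 hours before readout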
[3] = growth inhibition, single agents and combos, HTB85, cell-based, BGB or cisplatin IC20 combos, synergistic combos for chromothripsis tumors (AID 1671453); details: HTB85 osteosarcoma cells, drug combinations, stronger effect = higher value;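 further: cells exposed for 96 hours before readout; 0% = vehicle DMSO and 100% = high DMSO killing control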
[4] = growth inhibition, single agents and combos, CRL2098, cell-based, BGB or cisplatin IC20 combos, synergistic combos for chromothripsis tumors (AID 1671454); details: CRL2098 osteosarcoma cells, drug combinations, stronger effect = higher value;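 further: cells exposed for 96 h before readout; 0% = vehicle DMSO and 100% = killing by high DMSO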
[5] = growth inhibition, single agents and combos, HD-MB03, cell-based, BGB or cisplatin IC20 combos, synergistic combos for chromothripsis tumors (AID 1671455; in the data active means inhibition above about 83%;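 further: 0% = vehicle DMSO and 100% = high DMSO as cytotoxic control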); details: HD-MB03 medulloblastoma cells, stronger effect = higher value
[6] = growth inhibition, single agents and combos, UWB1.289, cell-based, BGB or cisplatin combos, synergistic combos for chromothripsis tumors (AID 1671456); details: UWB1.289 ovarian carcinoma cells, stronger effect = higher value;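 further: cells exposed to compound for four days; 0% = vehicle DMSO and 100% = killing by high DMSO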
[7] = growth inhibition, single agents and combos, LFS_MB_2R, cell-based, cisplatin combos, synergistic combos for chromothripsis tumors (AID 1671457); details: LFS_MB_2R medulloblastoma cells, stronger effect = higher value;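 further: cells exposed to compound for four days before readout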
[8] = growth inhibition, MDA-MB-436, cell-based, BGB or cisplatin combos, synergistic combos for chromothripsis tumors (AID 1671458; call rule not given here;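 further: cells exposed for 96 hours; 0% = vehicle DMSO and 100% = killing by high DMSO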); details: MDA-MB-436 breast carcinoma growth inhibition, drug combinations, stronger effect = higher value
[9] = UWB1.289_BRCA1 ovarian cancer growth, cell-based, BGB or cisplatin combinations (AID 1671459); details: UWB1.289 BRCA1 ovarian carcinoma, drug combinations, stronger effect = higher value
[10] = drug combination toxicity in non-malignant astrocytes – cell-based, BGB or cisplatin IC20 combos, cytotoxicity control for chromothriptic childhood tumor combination screen (AID 1671460); details: Human astrocytes, viability inhibition, drug combinations, at 0.5 µM, stronger effect = higher value;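 further: cells exposed to compounds for 96 hours before viability readout; 0% = vehicle and 100% = killing control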
[11] = BT084 cell growth, single and combined drugs, ICGC_MB145, cisplatin and BGB IC40 combos (AID 1671461); details: BT084 medulloblastoma cells, drug combinations, stronger effect = higher value;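 further: cells exposed to drugs for 96 hours; 0% = vehicle DMSO and 100% = high DMSO full killing control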
[12] = RCMB18 cell growth, single agent and combined, cisplatin and BGB IC40 combos (AID 1671462); details: RCMB18 medulloblastoma cells, stronger effect = higher value;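 further: cells exposed to compound for four days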
[13] = CRL1545 cell growth, single agent and combined, cisplatin and BGB IC20 combos (AID 1671464); details: CRL1545 osteosarcoma cells, stronger effect = higher value;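 further: cells exposed to compound for 96 hours before readout; 0% = vehicle DMSO and 100% = high DMSO killing control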
[14] = measured here: with BGB IC20 combination, at 0.5 µM
[15] = measured here: with cisplatin IC20 combination, at 0.5 µM
[16] = measured here: combination with cisplatin, at 0.5 µM
[17] = measured here: combination with cisplatin, at 5 µM

Cn1c(=O)c2[nH]cnc2n(C)c1=O
inhibition ([1]; BGB combo, at 5 µM): -6.91% and -17% and -18.3%
inhibition ([1]; at 0.5 µM): 1.38% (inactive) and 2.18% (inactive) and -18.5% (inactive)
inhibition ([1]; cisplatin combo, at 5 µM): 14.2% and 15.4% and -46.9%
inhibition [1, 14]: 4.11% and 8.06% and -21.1%
inhibition [1, 15]: 9.64% and 13.8% and 3.17%
inhibition ([1]; single agent, at 5 µM): -10.4% and -21.4% and -26.1%
inhibition ([2]; at 0.5 µM): -21.9% (inactive) and -0.42% (inactive) and -31.4% (inactive)
inhibition ([2]; measured here: combination with BGB IC40, at 0.05 µM): -26.4% and 1.86% and -7.92%
inhibition [2, 16]: -14.9% and -0.619% and -31.4%
inhibition [2, 17]: 8.09% and -20.9% and -28.9%
inhibition ([3]; at 0.5 µM): 4.06% (inactive) and -19.4% (inactive) and 3.27% (inactive)
inhibition ([3]; measured here: with BGB IC20, at 0.5 µM): -3.78% and -35% and -47%
inhibition ([3]; measured here: with BGB IC20, at 5 µM): -9.64% and -9.51% and -34.2%
inhibition ([3]; measured here: with cisplatin IC20, at 0.5 µM): -5.37% and -29.8% and 44.7%
inhibition ([3]; measured here: with cisplatin IC20, at 5 µM): -42.2% and 14.2% and 0.95%
inhibition ([3]; single agent, at 5 µM): 4.95% and 14.1% and 12.1%
inhibition ([4]; at 0.5 µM): -26.5% (inactive) and -30.1% (inactive) and -56.1% (inactive)
inhibition ([4]; measured here: combination with BGB at IC20, at 0.5 µM): -30.2% and -27.7% and -48.2%
inhibition ([4]; measured here: combination with cisplatin at IC20, at 0.5 µM): -14.9% and -28.7% and -88%
inhibition ([5]; at 0.5 µM): -13.1% (inactive) and -5.07% (inactive) and -0.46% (inactive)
inhibition ([5]; measured here: combo with BGB at IC20, at 0.5 µM): -12% and -8.62% and 8.13%
inhibition ([5]; measured here: combo with cisplatin at IC20, at 0.5 µM): -20.1% and -3.43% and -7.86%
inhibition ([6]; at 0.5 µM): 4.45% (inactive) and -2.98% (inactive) and 2.06% (inactive)
inhibition ([6]; measured here: inhibition with BGB combination, at 0.05 µM): -14.7% and -27.6% and -12%
inhibition ([6]; measured here: inhibition with cisplatin combination, at 0.05 µM): -7.61% and -9.15% and -16.4%
inhibition ([7]; at 0.5 µM): -18.7% (inactive) and -17.5% (inactive) and -20.5% (inactive)
inhibition [7, 16]: -25.2% and -14.1% and -19.4%
inhibition [7, 17]: -67.2% and -2.43% and -20.9%
inhibition ([8]; at 0.5 µM): -17.5% (inactive) and -19.5% (inactive) and -13.6% (inactive)
inhibition ([8]; measured here: BGB combination, at 0.5 µM): -12% and -14.3% and -17.1%
inhibition ([8]; measured here: BGB combination, at 5 µM): -13.2% and -18.8% and -9.87%
inhibition ([8]; measured here: cisplatin combination, at 0.5 µM): -40.2% and -33.9% and -18.2%
inhibition ([8]; measured here: cisplatin combination, at 5 µM): -36.3% and -17.6% and -0.817%
inhibition ([9]; BGB combination, concentration series, at 5 µM): -19.8% and 16.6% and -0.184%
inhibition ([9]; at 0.5 µM): -1.02% (inactive) and -1.86% (inactive) and -8.23% (inactive)
inhibition ([9]; cisplatin combination, concentration series, at 5 µM): 10.1% and 4.75% and 18.9%
inhibition [10]: 0.61% (inactive) and -3.23% (inactive) and 6.04% (inactive)
inhibition ([10]; measured here: combo with BGB IC20): -5.91% and -4.46% and 10.7%
inhibition ([10]; measured here: combo with cisplatin IC20): -10.6% and -12% and 4.82%
inhibition ([11]; at 0.5 µM): -52.1% (inactive) and -29.3% (inactive) and -9.65% (inactive)
inhibition ([11]; cisplatin combination, at 0.5 µM): -24.1% and -32.5% and -4.44%
inhibition ([11]; cisplatin combination, at 5 µM): -14.9% and -47.9% and -47.4%
inhibition ([11]; measured here: BGB IC40 combination 0.05 uM, at 0.05 µM): -3.16% and -19.9% and 10.3%
inhibition ([11]; single agent, at 5 µM): -10.6% and -25.6% and -15.2%
inhibition ([12]; at 0.5 µM): -12.3% (inactive) and -7.91% (inactive) and -23.8% (inactive)
inhibition ([12]; cisplatin combo, at 5 µM): -18.4% and 16.4% and 3.76%
inhibition ([12]; measured here: BGB IC40 combination, at 0.05 µM): -15.1% and -0.46% and -14.9%
inhibition [12, 16]: 5.37% and -0.222% and -34.5%
inhibition ([12]; single agent, at 5 µM): -20% and -29.1% and -26.4%
inhibition ([13]; at 0.5 µM): 2.86% (inactive) and -13.9% (inactive) and -23% (inactive)
inhibition [13, 14]: 6.54% and -1.14% and 25.3%
inhibition [13, 15]: -1.22% and -20.4% and -47.1%
inhibition ([13]; single agent, at 0.05 µM): 6.84% and 45.8% and 6.98%
inhibition ([13]; single agent, at 5 µM): 18.7% and 15.6% and -12.3%
